A selection: hits, their analogues and other compounds. The true share with any hit is near 2.1%.
FUS yeast rescue: rescues growth of FUS-expressing yeast; S. cerevisiae FUS-expressing, growth rescue, OD600, 24 h; Potency, µM (series often up to 76.6 µM), usual class: activators; 390,000 tested, 0.24% active;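 also: plate controls were DMSO vehicle for no effect and reference control for full effect; nearly all actives have a fitted effect of over 55% in size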
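FUS-expressing yeast, raffinose-pregrown, induced in 2% galactose minimal medium at OD 0.005; compounds in a dilution series, 24hr at 30C. Growth restoration read as absorbance at 600 nm. CP55940 positive control, DMSO negative.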
TDP43 rescue: TDP-43 toxicity inhibition in yeast; TDP-43 expressing yeast growth rescue, BacTiter-Glo, 24 h; Potency, µM (titrated, usually from 46.1 µM), for the others: top-dose growth rescue (activation), usual class: activators; 410,000 tested, 1.8% active; AID 652104; also: % of control where 0% means no effect; nearly all actives have a fitted effect of over 50% in size
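Growth rescue of TDP-43-toxic yeast measured as ATP luminescence (BacTiter-Glo). Cells grown to mid-log in raffinose, induced in galactose at OD600=0.02, exposed to compound 24 hr at 30 deg C.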
Abeta yeast res: A-beta toxicity reversal in yeast | yeast expressing A-beta42, growth rescue, OD600, 48 h; response scale: 0% DMSO, 100% iron-clioquinol control | Potency, µM (highest dose often 46.1 µM), hits mostly activators | 410,000 tested, 0.063% active; also: nearly all actives have a fitted effect of over 55% in size
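Yeast A-beta toxicity model in growth medium with pinned compounds, 48 h at 30 C; growth read as absorbance at 600 nm. Normalized to FeCl3/clioquinol equimolar mix (positive) and DMSO (negative).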
aSyn yeast inh: rescues yeast growth from alpha-synuclein toxicity | Yeast expressing alpha-synuclein, growth rescue, BacTiter-Glo, 24 h | Potency, µM (doses to about 46.1 µM), inactives show at the top dose growth rescue (activation), usual class: activators | 370,000 tested, 0.14% active | AID 652106; also: % of control where 0% means no effect; nearly all actives have a fitted effect of over 65% in size
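Rescue of yeast growth: cells expressing toxic alpha-synuclein, induced in galactose at OD600 0.02, incubated with compound 24 h at 30 C. ATP luminescence quantified growth; inhibitors of toxicity appear as activators.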
Numbers without * were called inactive; i = inactive; ? = inconclusive; . = no result shown; [ ] = dose if it differs, or a comment. Calls follow the shape of the dose curve; as a rule, active = well fitted curve in the direction sought with a large enough effect; inconclusive = small, poorly fitted or top-dose-only effect, or another doubt; inactive = no such curve, though single readings can be large; an effect the other way counts as inactive or inconclusive. Potency is read from the fitted curve at half-maximal effect.

SMILES	FUS yeast rescue	TDP43 rescue	Abeta yeast res	aSyn yeast inh
COc1ccc(-c2nc(C(=O)NCC3CCCO3)cc3c2[nH]c2ccccc23)cc1 (stereo unspecified)	?	0%	i	-4%
CC(C)(C)OC(=O)N1CCC(NC(=O)c2nc[nH]c2C(=O)NC2CCN(C(=O)OC(C)(C)C)CC2)CC1	11µM*	-1%	i	0%
COc1ccc(CNC(=O)c2cc(Nc3ccccc3C)nc3ccccc23)cc1	i	10%	i	.
COc1ccc(OCCn2cc(C(=O)c3ccco3)c3ccccc32)cc1	i	18µM*	?	.
Cc1cccc(OCCn2c(=O)n(C)c3ccccc32)c1	i	?	i	22µM*
CCS(=O)(=O)n1nc(-c2ccc(Cl)cc2)nc1SCc1ccccc1	.	-48%	i	-41%
O=C(NC1CCCCN(Cc2cccc(Cl)c2)C1=O)c1ccc(COc2ccccc2)cc1 (stereo unspecified)	i	.	.	.
Cc1ccc(C)c(N2CCN(C(=O)CCC(=O)N3CCOc4ccc(Cl)cc43)CC2)c1	25µM*	?	?	?
CCOc1cc2sc(N3CCC(C(=O)Nc4ccccc4Cl)CC3)nc2cc1Br	i	15%	i	.
CC1CCC2(CC1)CCN(CCCOC(=O)Nc1cccc(F)c1)C2=O (stereo unspecified)	i	.	.	.
COc1ccccc1C(=O)OCc1c(-c2ccccc2)ncc2ccccc12	?	25µM*	i	30%
CC(C)CC(=O)Nc1nnc(CCc2ccccc2)s1	i	18%	i	-1%
Cc1ccc(S(=O)(=O)N2CCN(C(=O)Cc3ccccc3)CC2)cc1C	i	22%	i	-1%
O=C(CCn1nnc(-c2cccs2)n1)NCc1ccco1	i	.	.	.
CCCn1c2ccccc2c2cnn(CC(=O)NCCCOC)c(=O)c21	i	6%	i	9%
Cn1nc(C(=O)NCc2ccc(F)cc2)c2c1-c1ccccc1SC2	i	18µM*	i	.
CSc1nccc(-c2c(-c3ccc(Cl)cc3)noc2C)n1	i	18µM*	i	-14%
Cc1cnc2ccccc2c1/C=C/c1ccc(N)cc1	.	.	.	2%
CCOc1ccc(CC(=O)Nc2sc(Cc3ccccc3)c(C)c2C(N)=O)cc1OCC	14µM*	9%	i	-15%
COc1ccc(-c2nc(Cn3c(SCc4ccccc4F)nc4cccnc43)c(C)o2)cc1	i	32µM*	i	.
COc1cccc(Nc2ncccc2C(=O)Nc2ccccc2)c1	i	22µM*	i	-5%
CC(C)N(C(=O)[C@H]1C[C@H](CC(=O)NCC23CC4CC(CC(C4)C2)C3)C(=O)N2CCc3c([nH]c4ccc(Cl)cc34)[C@]12C)C(C)C	i	17%	i	?
C=C(c1ccc2nc(NC(=O)OC)[nH]c2c1)c1cccs1	.	20µM*	i	10%
O=C(CSCc1ccc(F)cc1)N1CCN(c2ccc(Cl)cc2)CC1	?	18µM*	i	.
CCOc1ccccc1CNC(=O)CCn1c(=O)c2cccn2c2ccc(F)cc21	i	16%	i	.
SMILES	FUS yeast rescue	TDP43 rescue	Abeta yeast res	aSyn yeast inh
O=C(Nc1cccc(Oc2ccccc2)c1)C1Cc2c(-c3ccco3)ccnc2O1 (stereo unspecified)	i	18µM*	i	-4%
Cc1ccccc1NC(=S)NCCSc1ccc(Cl)cc1	i	18µM*	i	1%
O=C(Nc1cccc(C(F)(F)F)c1)c1sc(Cl)nc1C(F)(F)F	i	13µM*	10µM*	-23%
CC1CCCN(c2nc3c(c(=O)n(C)c(=O)n3C)n2Cc2ccccc2)C1 (stereo unspecified)	i	18µM*	i	19%
CCC(C(=O)N1CCN(c2ccc(OC)cc2)CC1)n1nc(C)n2c(cc3occc32)c1=O (stereo unspecified)	?	24%	i	.
C#CCN(C[C@H]1[C@H](OC(=O)NCc2ccco2)[C@H](OC(=O)NCc2ccco2)C[C@H]2C(=O)N(c3ccccc3)C(=O)[C@@H]12)S(=O)(=O)c1ccc(C)cc1	16µM*	0%	i	0%
COc1cc(/C=C2/C(=O)ON=C2C)cc(Cl)c1O	i	6%	?	-10%
CC[C@@H](CCCCCC#N)CCC(=O)N(c1ccccc1)c1ccccc1	i	.	.	.
O=C(NCCc1ccccc1)c1nc2ncccn2n1	i	-8%	i	-1%
O=C(OC12CCCN(C1)/C(=C/c1cccc(Cl)c1)C2)c1ccccc1 (stereo unspecified)	i	.	.	.
COP(N)(=O)C(CC(C)C)NC(=O)OCc1ccccc1 (stereo unspecified)	i	.	.	.
O=C(CSc1ccnc(=O)[nH]1)NCc1ccc(F)cc1	i	3.2µM*	i	.
Cc1ccc(NC(=O)N2CCCC(c3ccccc3)C2)cc1 (stereo unspecified)	i	18µM*	i	-3%
O=C(CC1CCCC1)N1CC[C@H]2[C@H](CCCN2Cc2ccc(F)cc2)C1	i	.	.	.
O=S(=O)(c1ccc(F)cc1)c1snnc1-c1ccccc1	i	14µM*	i	-6%
COc1cccc(Nc2nnc(SCC3CCCCO3)s2)c1 (stereo unspecified)	i	10µM*	i	0%
Cc1ccc2c(c1)C(c1ccc(F)cc1)N(C(=O)c1ccc(S(=O)(=O)N3CCCCC3)cc1)CC(=O)N2 (stereo unspecified)	32µM*	-9%	i	.
Cc1ccccc1C(=O)NC(=S)Nc1ccccc1N1CCCC1	i	?	?	0%
COc1ccc(C2N(c3ccc(Cl)cc3)N=C(C(C)=O)N(C)N2C(C)=O)cc1 (stereo unspecified)	i	22µM*	i	2%
COc1ccc(C(C)=O)cc1COC(=O)c1c(C)noc1C	i	16µM*	i	10%
O=C(Nc1nc(-c2ccc(F)c(F)c2)cs1)C1=COCCO1	i	4µM*	i	0%
C/C(=C\c1ccccc1)C(=O)Nc1nccs1	i	11µM*	i	-13%
O=C(Nc1ccc(Br)cc1F)c1cnn2c1NC(=C1CC1)C=C2C(F)F	.	.	.	0%
CCCC1CCC2(CC1)CCC2OC(=O)Nc1ccc2c(c1)OCO2 (stereo unspecified)	i	.	.	.
C=C(C)CNC(=S)NN=C1c2ccccc2-c2ccccc21	i	8%	i	-3%
SMILES	FUS yeast rescue	TDP43 rescue	Abeta yeast res	aSyn yeast inh
c1c[nH]c(CN2CCN(Cc3ncc[nH]3)CC2)n1	.	4µM*	i	11%
O=C(NCc1ccccc1Cl)c1cc2ccccc2o1	i	11µM*	i	.
O=C(CSCc1ccccc1Cl)N/N=C/c1ccco1	i	13µM*	i	-9%
COC(=O)c1ccc(Nc2nc(-c3ccc(C)cc3)nc3ccccc23)cc1	i	14µM*	i	.
CCCC1=Nc2cc(C(=O)NC3CCCCC3)ccc2Sc2ccc(C)cc21	i	0%	i	.
O=C(NC1CCCCN(Cc2cccc(C(F)(F)F)c2)C1=O)c1cccc(F)c1 (stereo unspecified)	i	.	.	.
COc1cc(/C=C/C(=O)c2c(O)ccc3c(C)cc(=O)oc23)ccc1O	i	?	i	5µM*
C#CCOCCOCCOCCNc1nc(N2CCN(C(=O)CCCCCCCCCCNC(=O)[C@@H](CCSC)n3cc(CCO)nn3)CC2)nc(N2CCN(C(=O)CCCCCCCCCCNC(=O)[C@H](CCSC)n3cc(CCO)nn3)CC2)n1	?	-9%	i	-5%

Source: PubChem
